Each structure is given as a SMILES string. This is part of a sample that, as a whole, favours compounds with a hit. Of some 79,000 tested, about 15% had one in any assay. A number with no mark means an inactive call. Calls of active or inactive are those of the source. No stated cut-off is given here; in the data, active means growth inhibition above about 70%; inactive means the rest.

Test [1] can be described thus: NCI Yeast Anticancer Drug Screen. Data for the rad50 strain (AID 155).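 Further: 0% = growth of vehicle-only cultures of the same strain.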 The following applies: S. cerevisiae rad50 strain growth inhibition; at 50.0 µM; hits give high values. In short, it runs like this:
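Vehicle-treated cultures provide the reference for the growth inhibition reported for compound-exposed, repair-deficient yeast.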

Test [2] can be described thus: NCI Yeast Anticancer Drug Screen. Data for the mec2-1 strain (AID 157). The note with it: S. cerevisiae mec2-1 strain, at 50.0 µM, hits give high values. In short, it runs like this: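 Each compound was tested on mec2-1 yeast, a strain altered in DNA damage repair or cell cycle control. Growth inhibition is reported relative to vehicle.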
Test [3] can be described thus: NCI Yeast Anticancer Drug Screen. Data for the sgs1 mgt1 strain (AID 161).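 Further: 0% = growth of cultures given vehicle only.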 The following applies: S. cerevisiae sgs1 mgt1 strain, at 50.0 µM, hits give high values. The procedure, abridged: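 Genetically altered yeast, compound exposure, growth inhibition relative to vehicle.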
Test [4] in a line: NCI Yeast Anticancer Drug Screen. Data for the cln2 rad14 strain (AID 165).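 Further: 0% = growth equal to vehicle treated cultures.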 The note with it: S. cerevisiae cln2 rad14 strain, at 50.0 µM, hits give high values. In short, it runs like this:
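Test compounds were added to cln2 rad14 yeast cultures; inhibition of growth was then determined by comparison with vehicle treatment.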

Test [5] is described as follows: NCI Yeast Anticancer Drug Screen. Data for the bub3 strain (AID 167). The note with it: S. cerevisiae bub3 mutant strain, at 50.0 µM, hits give high values. The procedure, abridged:
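Mutant yeast screening strain plus compound; vehicle-treated cultures serve as the 0% inhibition reference.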

Test [6] is described as follows: NCI Yeast Anticancer Drug Screen. Data for the mlh1 rad18 strain (AID 175). The following applies: S. cerevisiae mlh1 rad18 strain growth inhibition; at 50.0 µM; hits give high values. The procedure, abridged: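 Inhibition values reflect reduced growth of mutant yeast versus vehicle-treated controls following compound exposure; the mutations affect DNA damage repair.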

As to `COC(=O)c1ccc2c(ccc[n+]2C)c1`, the growth inhibition in test [1] is -0.6%; in test [2], 21.3%; in test [3], -7.05%; in test [4], 4.8%; in test [5], -3.45%; in test [6], 2.3%.

In the case of `O=[N+]([O-])c1ccc(S(=O)(=O)Nc2c([N+](=O)[O-])cc([N+](=O)[O-])c3ccccc23)cc1`, the growth inhibition was 36.6% in test [1]; -3.9% in test [2]; 21.4% in test [3]; 12.7% in test [4]; 2.7% in test [5]; 18.4% in test [6].

As to `COC(=O)CC#N`, the growth inhibition in test [1] is -13.3%; in test [2], 4.9%; in test [3], 10.1%; in test [4], -2.75%; in test [5], -1.2%; in test [6] it was -13.3%.

Turning to `Cn1c(N)nc2c1c(=O)[nH]c(=O)n2C`, the growth inhibition in test [1] is 12.6%; in test [2], -0.75%; in test [3] it was 5.25%; in test [4], 13.2%; in test [5], -19.4%; in test [6], 21.8%.

For `CC1=C(C(=O)CC(=O)C(=O)Nc2ccc(Cl)cc2Cl)Sc2ccccc2N1`, the growth inhibition in test [1] was -5.65%; in test [2], -11.2%; in test [3], -20.1%; in test [4], -6.1%; in test [5], 2.55%; in test [6], 3.45%.

Take `CC(C)C(NC(=O)C(Cc1ccccc1)NC(=O)[C@H]1CCC[C@H]1NC(=O)C(Cc1ccc(OC(C)(C)C)cc1)NC(=O)OC(C)(C)C)C(N)=O` (stereo partly drawn): the growth inhibition in test [1] was -11.2%; in test [2], -6.7%; in test [3], -15.8%; in test [4], 18.7%; in test [5], -7.65%; in test [6] it was -0.2%.

Turning to `CCC(C)(CC(=O)O)CC(=O)O`, the growth inhibition is -13.9% in test [1]; 7.45% in test [2]; -15.7% in test [3]; 0.85% in test [4]; 2.7% in test [5]; 5.3% in test [6].

In the case of `C=CCCCCCCCCCCCC`, the growth inhibition in test [1] was -20.1%; in test [2], 0%; in test [3] it was -20.8%; in test [4], 0.8%; in test [5] it was -21.2%; in test [6], -0.4%.

Consider `N#Cc1nc(-c2ccccc2)c(-c2ccccc2)nc1C#N`, for which the growth inhibition in test [1] is 3.15%; in test [2], 9.8%; in test [3], 0.6%; in test [4], -7.05%; in test [5] it was 13.9%; in test [6], -0.6%.

Regarding `OCCCc1nc2ccccc2[nH]1`, the growth inhibition in test [1] is -10.3%; in test [2], -21.8%; in test [3] it was -15.1%; in test [4] it was 8.85%; in test [5], -17.7%; in test [6], 11.1%.

Consider `C/C(=N/S(=O)(=O)c1ccc(C)c(C)c1)OC(C)C`, for which the growth inhibition in test [1] is 2.6%; in test [2], 6.9%; in test [3] it was 7.95%; in test [4], -55.1%; in test [5], 13.1%; in test [6], -1.2%.

Consider `C=CC/C=C/CCC`, for which the growth inhibition in test [1] was 34.6%; in test [2], -2.7%; in test [3], -7.85%; in test [4] it was -21.8%; in test [5] it was -2.4%; in test [6], -9.7%.

As to `COc1nc(NC2OCC(O)C(O)C2O)c(Br)c(=O)n1C` (stereo not drawn), the growth inhibition was 4.9% in test [1]; -10.4% in test [2]; 14.2% in test [3]; 11.8% in test [4]; 17.5% in test [5]; 13% in test [6].

Turning to `COc1cc([N+](=O)[O-])ccc1NC(=O)c1cccc([N+](=O)[O-])c1C(=O)O`, the growth inhibition in test [1] is 5%; in test [2], 20.6%; in test [3] it was 42.8%; in test [4], -9.5%; in test [5], -16.8%; in test [6], 24.6%.

As to `Cc1ccc(N=C2SC(=NN(C)C)SC2=Nc2ccc(C)cc2)cc1`, the growth inhibition is 18.9% in test [1]; -14.1% in test [2]; 8.35% in test [3]; -20.3% in test [4]; -5.25% in test [5]; -11.6% in test [6].

With `O=C(O)CSSCC(=O)O`, the growth inhibition in test [1] was -0.15%; in test [2], -16.6%; in test [3], -18.8%; in test [4], 23.1%; in test [5], -10.2%; in test [6], -24.5%.

Turning to `COc1ccc(C2CC(=O)N(c3nccc(C)n3)C(=O)C2)cc1`, the growth inhibition in test [1] is 13.5%; in test [2], 14.4%; in test [3], 15.9%; in test [4], -19.1%; in test [5], -16.5%; in test [6], 14.2%.

For `O=S(=O)(O)CS(=O)(=O)O`, the growth inhibition in test [1] was -21.9%; in test [2] it was -2.3%; in test [3], 8.3%; in test [4], -26.4%; in test [5] it was 4.9%; in test [6], -1.15%.

Take `O=C(O)c1ccc(NS(=O)(=O)Cc2ccccc2)cc1`: the growth inhibition in test [1] is -14.3%; in test [2], -24.1%; in test [3], -41.5%; in test [4], -22.4%; in test [5], -36.5%; in test [6], -6.3%.

As to `O=C(O)Cc1ccccc1C(=O)O`, the growth inhibition in test [1] is 12.9%; in test [2], 2.3%; in test [3], 7.7%; in test [4], 13.8%; in test [5], -19%; in test [6], -5%.

As to `COC(=O)N1CCc2c(nc(N(C)CCO)[nH]c2=O)C1`, the growth inhibition in test [1] is -0.55%; in test [2] it was -20.5%; in test [3] it was -47.2%; in test [4] it was -3.8%; in test [5], -30.1%; in test [6], -30.6%.

With `Clc1ccc(C2OCCO2)cc1`, the growth inhibition is 12.2% in test [1]; 3.95% in test [2]; 11.2% in test [3]; 3.35% in test [4]; -0.35% in test [5]; 14.3% in test [6].

On to `C=C(C)C(CCC)(C(=O)OCC)C(=O)OCC`, for which the growth inhibition in test [1] is 3.05%; in test [2] it was -9.15%; in test [3] it was 12.6%; in test [4] it was -4.3%; in test [5] it was -13.2%; in test [6], -14.1%.

Turning to `CC(=O)Oc1c(C(C)(C)C)cc([N+](=O)[O-])c(C)c1[N+](=O)[O-]`, the growth inhibition in test [1] was 97% (active); in test [2], 97.3% (active); in test [3], 94.9% (active); in test [4], 74.2% (active); in test [5] it was 94% (active); in test [6] it was 95.2% (active).

`COc1ccc(SC(N(C)C)=[N+](C)C)cc1`: the growth inhibition in test [1] is -17.1%; in test [2], 1.1%; in test [3], 7.1%; in test [4] it was 11.4%; in test [5] it was 2.8%; in test [6] it was 3.8%.

Regarding `O=C(Nc1ccc(Cl)cc1)Nc1nnc2nc(C3(c4nc5nnc(NC(=O)Nc6ccc(Cl)cc6)n5[nH]c4=O)Cc4ccccc4C3=O)c(=O)[nH]n12`, the growth inhibition in test [1] is 29.5%; in test [2] it was -1.6%; in test [3], 8.3%; in test [4], 12.9%; in test [5] it was 8.75%; in test [6], 2.3%.

In the case of `C[N+](C)(C)c1cc(Br)c(O)c(Br)c1`, the growth inhibition in test [1] was 1.85%; in test [2], 31.9%; in test [3], 12%; in test [4], -2.75%; in test [5] it was 41.2%; in test [6], 33%.

Regarding `NNC(=O)C(=O)N/N=C(/CC1(O)C(=O)Nc2ccccc21)c1ccc(Cl)cc1Cl` (stereo not drawn), the growth inhibition was -0.9% in test [1]; 4% in test [2]; -15.9% in test [3]; -53.4% in test [4]; 0.75% in test [5]; -1.95% in test [6].

For the compound `O/N=C1/CCSc2ccccc21`, the growth inhibition in test [1] was 21%; in test [2] it was -8.9%; in test [3], 17.1%; in test [4], 16.2%; in test [5], 28.4%; in test [6], 8.25%.

Take `CCN(Cc1ccccc1)C(=O)Nc1c(Cl)cccc1Cl`: the growth inhibition in test [1] was -13.5%; in test [2] it was -30.1%; in test [3] it was 1.35%; in test [4], -1.5%; in test [5] it was -9.85%; in test [6], -4.05%.

Turning to `Cn1c(=O)c2n[nH]nc2n(C)c1=O`, the growth inhibition was 7.25% in test [1]; -0.5% in test [2]; -0.35% in test [3]; -11.7% in test [4]; -14.8% in test [5]; 15.8% in test [6].

In the case of `CCC1(c2ccccc2)SC(N)=NC1=O` (stereo not drawn), the growth inhibition in test [1] is 2.15%; in test [2] it was 2.75%; in test [3], -12.8%; in test [4], -8.45%; in test [5], 1.05%; in test [6], -0.6%.

Regarding `CN(C)c1ccccc1CN1CCCN(Cc2ccccc2N(C)C)C1c1ccncc1`, the growth inhibition was -16.3% in test [1]; -10.1% in test [2]; -12.3% in test [3]; -0.25% in test [4]; -16.2% in test [5]; -1.55% in test [6].

Turning to `CC(=O)Nc1ccc(/C=C/C(=O)O)cc1`, the growth inhibition in test [1] is -38.6%; in test [2] it was -30.6%; in test [3], -21.7%; in test [4] it was -6.05%; in test [5], -31.2%; in test [6] it was -30.8%.

With `c1ccc([Si](c2ccccc2)(c2ccccc2)c2ccc(-c3ccc([Si](c4ccccc4)(c4ccccc4)c4ccccc4)cc3)cc2)cc1`, the growth inhibition in test [1] was 1.1%; in test [2], -0.75%; in test [3] it was -8.3%; in test [4] it was -4.35%; in test [5], -0.05%; in test [6], -15.9%.

For `C[C@H]1C[C@](C)(CO)Oc2oc3ccccc3c(=O)c21`, the growth inhibition is 4.5% in test [1]; 10.3% in test [2]; 17.4% in test [3]; 4.75% in test [4]; 7.2% in test [5]; 13.1% in test [6].

As for `CC(C)OP(=O)(CCC(=O)C1(O)CCC2C3CCC4=CC(=O)CCC4(C)C3CCC21C)OC(C)C` (stereo not drawn), the growth inhibition is 11.4% in test [1]; 4.25% in test [2]; 10.3% in test [3]; 3.25% in test [4]; 0.65% in test [5]; -8.6% in test [6].

Turning to `Cc1cc(=O)n2c(cc3cccccc32)n1`, the growth inhibition in test [1] was 14.6%; in test [2], -1.3%; in test [3] it was -13.4%; in test [4], -23.4%; in test [5] it was -23.4%; in test [6], 4.65%.

(Values after PubChem BioAssay (NCI).)
